Sampled rows, rich in hits. Any-hit rate of the full collection: about 1.6%.
NRP1-CendR mod: modulators of CendR peptide binding to human neuropilin-1; inhibition, % at 25 µM; hit rate 0.85% among 360,000; FAM-RPARPAR peptide binding to NRP-1, fluorescence polarization; O14786; AID 602438;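 active = inhibition or corrected inhibition above about 18%, plus a signal ratio from 0.5 to 1.5, limit read from the data, passing the limit was not always enough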
VLA-4 inh: inhibition in a human VLA-4 binding assay; VLA-4 expressing cells, ligand binding flow cytometry; inhibition, % (about 7 µM as worked out from the volumes in the protocol); hit rate 0.2% among 330,000; AID 2557
PKA-R1A act: PKA-R1A complex activation; P00514+P68181; PKA-R1A dissociation, Cy5-IP20 fluorescence polarization; scaled: DMSO 0%, 113 µM cGMP 100%; activation, % at 11.4 µM; hit rate 0.083% among 340,000;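 active = percent activation above the mean of all tested compounds plus 3 SD, cut at about 19% in these data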;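 note: higher means more PKAc released from R1A so a rise in polarization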
ATG4B inhibitor: blocks human ATG4B protease cleavage of LC3 substrate; ATG4B cleavage of LC3-PLA2, NBD-HPC fluorescence, 1 h; hit rate 0.51% among 340,000; AID 504462; inhibition, % at 8.33 µM; Q9Y4P1; in the data active = inhibition above about 40%
PKA-R2B activ: activators of human PKA-R2B complex. PKA-R2B holoenzyme dissociation, Cy5-IP20 fluorescence polarization; R2B truncated from residue 108, S112A mutant; 0% DMSO only, 100% 113 µM cGMP. hit rate 0.079% among 340,000. activation, % at 11.4 µM. P22694+P31323;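 active = activation above a cutoff set at the mean over all compounds plus 3 SD, cut at about 18% in these data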;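 note: higher means more holoenzyme dissociation and a rise in polarization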
Target sequence (P31323 whole entry, looked up, other chains not shown, the tested form may be a part): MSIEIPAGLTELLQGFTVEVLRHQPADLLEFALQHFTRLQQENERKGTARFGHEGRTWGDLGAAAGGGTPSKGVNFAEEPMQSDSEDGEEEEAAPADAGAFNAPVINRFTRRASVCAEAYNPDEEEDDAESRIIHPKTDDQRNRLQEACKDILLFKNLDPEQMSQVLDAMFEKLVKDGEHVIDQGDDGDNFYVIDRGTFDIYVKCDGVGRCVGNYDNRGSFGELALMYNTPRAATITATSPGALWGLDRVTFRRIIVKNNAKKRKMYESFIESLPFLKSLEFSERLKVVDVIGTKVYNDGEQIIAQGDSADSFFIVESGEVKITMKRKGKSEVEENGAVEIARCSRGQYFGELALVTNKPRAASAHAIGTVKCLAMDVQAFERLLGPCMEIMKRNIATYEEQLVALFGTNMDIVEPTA
VLA-4 mod pick: human VLA-4 allosteric modulation in cherry picked compounds; shares compounds with VLA-4 inh; U937 cells, HUTS-21 LIBS mAb binding, flow cytometry; LDV ligand present at threefold Kd; inhibition, % at 6.7 µM; hit rate 2% among 1,300; in the data active = inhibition above about 40%
ATG4B conf: confirmation of human ATG4B inhibitors; shares compounds with ATG4B inhibitor; ATG4B protease fluorescent substrate cleavage assay; inhibition, % at 8.33 µM; hit rate 92% among 320; AID 504757; in the data active = inhibition above about 39%
PLA2 ctr: PLA2 (human) inhibition in ATG4B counter-screen; shares compounds with ATG4B inhibitor; purified PLA2, NBD-C6-HPC fluorescence, 45 min; inhibition, % at 8.33 µM; hit rate 66% among 1,600; AID 588402
Target sequence (P04054 whole entry, looked up): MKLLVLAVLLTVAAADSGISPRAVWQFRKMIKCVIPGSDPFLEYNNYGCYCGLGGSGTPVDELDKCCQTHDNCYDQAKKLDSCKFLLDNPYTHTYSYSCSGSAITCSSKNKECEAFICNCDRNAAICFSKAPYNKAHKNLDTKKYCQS
A number is an active result. Cut-off read from the data, not from the text of the source, unless noted: active = inhibition above about 50%; inactive = the rest.

Results for C/C=C1\NC(=O)[C@H](C)NC(=O)[C@@H](NC(=O)[C@H](Cc2ccc(O)cc2)NC(=O)[C@@H](NC(=O)/C(C)=C/C)C(C)C)[C@@H](C)OC(=O)[C@H](CCCc2ccc(O)cc2)NC(=O)[C@@H](CCC(=O)O)NC1=O ?
NRP1-CendR mod: inactive

What do the screens show for `CCc1ccccc1NC(=O)CNC1CCCCC1`?
NRP1-CendR mod: inactive; VLA-4 inh: inactive; PKA-R1A act: inactive; ATG4B inhibitor: inactive; PKA-R2B activ: inactive

Results for COc1ccc2c(c1)C(c1ccc(N(CCCl)CCCl)cc1)=NCC2 ?
NRP1-CendR mod: inactive; PKA-R1A act: inactive; ATG4B inhibitor: inactive; PKA-R2B activ: inactive

What do the screens show for `O=[N+]([O-])/C=C/c1c(Cl)cccc1Cl`?
NRP1-CendR mod: inactive; PKA-R1A act: inactive; ATG4B inhibitor: inactive; PKA-R2B activ: inactive

How did CCOC(=O)CNC(=O)N1Cc2cc(-c3ccc(OC)cc3)ccc2-n2nncc2C1 do in these assays?
NRP1-CendR mod: inactive

How did CCCCOc1nc2ccccc2c(=O)n1-c1ccccc1 do in these assays?
NRP1-CendR mod: inactive; VLA-4 inh: inactive; PKA-R1A act: inactive; ATG4B inhibitor: 40.6; PKA-R2B activ: inactive; PLA2 ctr: inactive

How did Cc1[nH]nc2ccc(-c3cncc(OC[C@@H](N)Cc4c[nH]c5ccccc45)c3)cc12 do in these assays?
NRP1-CendR mod: inactive; PKA-R1A act: inactive; ATG4B inhibitor: inactive; PKA-R2B activ: inactive

Results for Cc1ccc(Cn2cc(C=O)c(-c3ccc(C)cc3)n2)cc1 ?
NRP1-CendR mod: inactive; VLA-4 inh: inactive; PKA-R1A act: inactive; ATG4B inhibitor: 63.2; PKA-R2B activ: inactive; PLA2 ctr: 60.0

How did C=C1[C@H]2CC[C@H]3[C@]4(C)C[C@H](O[C@H]5O[C@H](CO)[C@@H](OS(=O)(=O)O)[C@H](OS(=O)(=O)O)[C@H]5OC(=O)CC(C)C)C[C@@H](C(=O)O)[C@H]4CC[C@]3(C2)[C@H]1O do in these assays?
NRP1-CendR mod: inactive; VLA-4 inh: 57.1; PKA-R1A act: inactive; ATG4B inhibitor: inactive; PKA-R2B activ: inactive; VLA-4 mod pick: inactive

Results for CCOP(=O)(C(NC(=O)c1ccccc1Cl)=C(Cl)Cl)c1ccccc1 (configuration not stated) ?
NRP1-CendR mod: inactive; VLA-4 inh: inactive; PKA-R1A act: inactive; ATG4B inhibitor: inactive; PKA-R2B activ: inactive

What do the screens show for `O=C1NCN(c2ccccc2)C12CCN(C(CCc1ccccc1)c1nnnn1C1CCCCC1)CC2` (configuration not stated)?
NRP1-CendR mod: inactive

Results for CCOc1cccc(CNCCc2c(C)[nH]c3ccc(OC(F)(F)F)cc23)c1O ?
NRP1-CendR mod: inactive; VLA-4 inh: 64.8; PKA-R1A act: inactive; ATG4B inhibitor: inactive; PKA-R2B activ: inactive; VLA-4 mod pick: inactive

How did Cc1cc(OC(C)C(=O)NCC(O)c2ccccc2)c2c3c(c(=O)oc2c1)CCCC3 (configuration not stated) do in these assays?
NRP1-CendR mod: inactive; VLA-4 inh: inactive; PKA-R1A act: inactive; ATG4B inhibitor: inactive; PKA-R2B activ: inactive

How did CCn1nc(/C=C/c2ccccc2)nc2c(=O)n(C)c(=O)nc1-2 do in these assays?
NRP1-CendR mod: 26.9; ATG4B inhibitor: 86.8; ATG4B conf: inactive; PLA2 ctr: inactive

What do the screens show for `COc1ccc(-n2c(-c3ccc(C)cc3)nc3ccccc3c2=O)cc1`?
NRP1-CendR mod: inactive; VLA-4 inh: inactive; PKA-R1A act: inactive; ATG4B inhibitor: inactive; PKA-R2B activ: inactive

Results for ClCCN(CCCl)c1ccc(C2=NCCc3ccccc32)cc1 ?
NRP1-CendR mod: inactive; PKA-R1A act: inactive; ATG4B inhibitor: 40.1; PKA-R2B activ: inactive; PLA2 ctr: 56.9

Results for Cc1ccccc1-c1ccc2c(c1)CNCc1cnnn1-2 ?
NRP1-CendR mod: inactive

Results for CCOc1ccc(-n2c(-c3cccs3)nc3ccccc3c2=O)cc1 ?
NRP1-CendR mod: inactive; VLA-4 inh: inactive; PKA-R1A act: inactive; ATG4B inhibitor: 49.5; PKA-R2B activ: inactive; PLA2 ctr: 52.1

How did CC[C@H](C)/C=C(C)/C=C/C1=CC2=C(Cl)C(=O)[C@](C)(OC(C)=O)C(=O)C2=CO1 do in these assays?
NRP1-CendR mod: inactive; VLA-4 inh: inactive; PKA-R1A act: inactive; ATG4B inhibitor: 55.1; PKA-R2B activ: inactive; PLA2 ctr: 71.0

What do the screens show for `C[C@]12C[C@H](O)[C@@H](O)C[C@@H]1CC[C@@H]1[C@@H]2CC[C@]2(C)C(=O)CC[C@@H]12`?
NRP1-CendR mod: inactive

What do the screens show for `O=c1c2ccccc2nc(SCC2CCCCO2)n1-c1ccccc1` (configuration not stated)?
NRP1-CendR mod: inactive; VLA-4 inh: inactive; PKA-R1A act: inactive; ATG4B inhibitor: 49.8; PKA-R2B activ: inactive; PLA2 ctr: inactive

Results for CCn1cc(CN2CCCC(C(=O)c3cccc(OC)c3)C2)c(C)n1 (configuration not stated) ?
NRP1-CendR mod: inactive; VLA-4 inh: inactive; PKA-R1A act: inactive; ATG4B inhibitor: inactive; PKA-R2B activ: inactive

How did O=c1[nH]c(=S)n(Cc2ccc(F)cc2)c(O)c1/C=N/N1CCCCC1 do in these assays?
NRP1-CendR mod: inactive; VLA-4 inh: 56.4; PKA-R1A act: inactive; ATG4B inhibitor: inactive; PKA-R2B activ: inactive; VLA-4 mod pick: inactive

Results for CCCCCCCSc1cc(OC)c(CCNC)cc1OC ?
NRP1-CendR mod: inactive; VLA-4 inh: 61.1; PKA-R1A act: inactive; ATG4B inhibitor: inactive; PKA-R2B activ: inactive; VLA-4 mod pick: inactive

What do the screens show for `CN1C(=O)C(=Cc2ccccc2OCc2ccccc2Cl)C(=O)N(C)C1=O`?
NRP1-CendR mod: inactive; VLA-4 inh: inactive; PKA-R1A act: inactive; ATG4B inhibitor: 50.3; PKA-R2B activ: inactive; PLA2 ctr: 51.8

How did Cc1cccc(-n2c(-c3cccs3)nc3ccccc3c2=O)c1 do in these assays?
NRP1-CendR mod: inactive; VLA-4 inh: inactive; PKA-R1A act: inactive; ATG4B inhibitor: 49.2; PKA-R2B activ: inactive; ATG4B conf: 58.3; PLA2 ctr: inactive

Results for COC(=O)C1=C(c2ccc(F)cc2OCc2ccccc2)C[C@@H]2CC[C@H]1N2C(=O)NCc1ccccc1Cl ?
NRP1-CendR mod: inactive; VLA-4 inh: inactive; PKA-R1A act: inactive; ATG4B inhibitor: 42.6; PKA-R2B activ: inactive; PLA2 ctr: 62.2

Results for Cc1cc(OCC(=O)NCC(O)c2ccccc2)c2c3c(c(=O)oc2c1)CCCC3 (configuration not stated) ?
NRP1-CendR mod: inactive; VLA-4 inh: inactive; PKA-R1A act: inactive; ATG4B inhibitor: 52.3; PKA-R2B activ: inactive; PLA2 ctr: 55.5

What do the screens show for `ClCCN(CCCl)c1ccc(C=Cc2ccncn2)cc1`?
NRP1-CendR mod: inactive; ATG4B inhibitor: inactive
